Screening data from PubChem BioAssay.
Shn3 3UTR inh: reduction of Shn3 3'UTR firefly luciferase signal, primary screen, Schnurri-3 inhibitor project, cell-based, Clone20 osteoblasts, set 2; inhibition, % at 12.5 µM; AID 588674, 2011; 360,000 tested, 0.52% active; Clone20 osteoblast Shn3 3'UTR firefly luciferase, 24 h;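 active = mean inhibition of at least 75% with every replicate also reaching 75%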;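 note: 0% = median of neutral control wells and 100% = pilot-screen positive control compound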
LMP1 NFkB inh: EBV LMP1-driven NF-kappaB luciferase reporter inhibitors, primary screen, cell-based, luminescence, single point; LMP1-induced NF-kappaB luciferase reporter cells; inhibition, % at 12.5 µM; 350,000 tested, 0.69% active; in the data active = inhibition above about 41%;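 note: 0% = neutral control wells and 100% = reference inhibitor control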
PAX8 reporter: inhibitors of PAX8-driven TPO luciferase reporter, primary screen, RMG-I cells, single concentration. 360,000 tested, 1.2% active. inhibition, % at 12.6 µM. SteadyGlo, 24 h. AID 652154, 2013;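 active = mean replicate inhibition at least 60% with every replicate also reaching 60%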;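 note: luciferase light reporting Pax8 driven TPO promoter activity; plate controls were median of neutral control wells for no effect and mitoxantrone controls for full effect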
HIF-2a inh: HIF-2a reporter inhibitors, primary screen, luminescence, 786-0 RCC cells | 360,000 tested, 0.72% active | inhibition, % at 18.8 µM | AID 624352, 2012 | 786-0 RCC cells HIF-2a reporter, luciferase luminescence, overnight;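 active = inhibition of the luminescence signal of 40% or more relative to plate controls, in a single-dose primary screen at 18.75 µM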
TRPM1 prom inh: inhibitors of MITF-dependent TRPM1 promoter reporter, primary screen, cell-based, SK-MEL-5, single point, luciferase; SK-MEL-5 TRPM1 promoter luciferase, 24 h; inhibition, % at 12.5 µM; 330,000 tested, 0.83% active; AID 488899, 2010;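 active = mean inhibition across replicates of 60% or more, whatever share of single replicates reaches that level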
Peg3 prom inh: Peg3 promoter-driven luciferase inhibitors, primary screen, cell-based, HeLa, luciferase luminescence | inhibition, % at 20 µM | HeLa PEG-Prom luciferase reporter, overnight | 360,000 tested, 1.7% active;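 active = inhibition of at least 50% at 20 µM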
* = called active by the depositor; ? = inconclusive; nt = no result given. In the library only some 2.8% were active in any assay of this set; here they are far more common.

SMILES	Shn3 3UTR inh	LMP1 NFkB inh	PAX8 reporter	HIF-2a inh	TRPM1 prom inh	Peg3 prom inh
O=C1N[C@@H](Cc2ccccc2)COC(=O)[C@H](Cc2ccc(F)cc2)CC/C=C/C[C@@H]1CC(=O)N(CCO)Cc1ccccc1	5	-8	7	13	-7	11
C[C@H](NC(=O)C[C@H]1CC[C@H](NC(=O)C2CC2)[C@H](CO)O1)c1ccccc1	nt	nt	7	nt	nt	nt
O=[N+]([O-])c1cccnc1N1CCN(Cc2ccc3c(c2)OCO3)CC1	12	-8	-12	-19	-7	-47
COc1ccc(C[C@@H]2OC3(C=CC(=O)C=C3)O[C@H]2Cc2ccc(OC)cc2)cc1	94*	79*	nt	87*	100*	103*
CCC/C=C/c1ccc(CN2C(C)C(=O)N(Cc3cn(CCC4OCCCO4)nn3)CCS2(=O)=O)cc1 (centres undefined)	-30	-2	81*	7	nt	8
COc1ccc(-c2n[nH]c(C)c2-c2cscn2)c(O)c1	14	-1	11	10	-1	4
O=C(O)c1ccc(Nc2nc(-c3ccc([N+](=O)[O-])cc3)nc3ccccc23)cc1	26	0	1	1	8	16
C[C@@H]1CN([C@@H](C)CO)C(=O)c2cc(N(C)C)ccc2O[C@H]1CN(C)S(=O)(=O)c1ccccc1	nt	nt	-7	nt	nt	nt
Cc1ccc2c(CSc3nnc4ccccn34)cc(=O)oc2c1C	-22	-3	66*	-64	4	-19
O=C(COc1ccccc1)N(Cc1ccccc1)c1nc(-c2ccccc2)cs1	16	-5	-22	4	-3	17
COc1ccc([N+](=O)[O-])cc1NC(=O)C(C)c1ccccc1 (centres undefined)	11	5	-2	16	3	22
CCCCNC1=CC(=O)C(=O)c2ccccc21	16	3	?	8	94*	13
Cc1ccc(S(=O)(=O)N[C@@H]2CC[C@H](CCNC(=O)Nc3ccc(Cl)cc3)O[C@H]2CO)cc1	nt	nt	-4	nt	nt	nt
O=C(C[C@H]1CC[C@H]2[C@@H](COC[C@H](O)CN2Cc2ccccc2)O1)N1CCOCC1	nt	nt	-20	nt	nt	nt
CCCOc1ccc(/C=N/Nc2cc(N3CCOCC3)ncn2)c(O)c1	90*	2	54	18	24	45
Cc1ccc(S(=O)(=O)CCC(=O)OCC(=O)Nc2cc(S(=O)(=O)N3CCOCC3)ccc2C)cc1	88*	4	nt	12	-10	-4
COc1cc(NC(=O)COC(=O)CNC(=O)C23CC4CC(CC(C4)C2)C3)cc(OC)c1	-15	-4	4	12	9	11
COc1ccc(C(=O)Nc2ccc3c(c2)C(=O)N(C)C[C@@H](OC)[C@H](C)CN(C)[C@H](C)CO3)cc1	nt	nt	-21	nt	nt	nt
Cc1ccc(NS(=O)(=O)c2ccccc2F)cc1S(=O)(=O)N1CCCCC1	-23	4	13	-3	nt	4
CC1=CC(=O)C=C/C1=C(/c1ccc(O)cc1C)c1ccccc1S(=O)(=O)O	-1	-14	8	9	9	79*
CC1(C)CC(=O)C2=C(C1)OC(c1ccc(O)cc1)C(C#N)=C2N (centres undefined)	0	-2	81*	4	-2	8
CC(C)NC(=O)N(C)C[C@@H]1Oc2ncc(-c3cncnc3)cc2C(=O)N([C@@H](C)CO)C[C@H]1C	nt	nt	-2	nt	nt	nt
COc1ccc(S(=O)(=O)N(C)C[C@@H]2OCCCC[C@H](C)Oc3ccc(NC(=O)C4CCCCC4)cc3C(=O)N([C@@H](C)CO)C[C@@H]2C)cc1	nt	nt	65*	nt	nt	nt
NC(=O)c1c(NC(=O)C(=O)N2CCOCC2)sc2c1CCCC2	-7	4	-5	-7	5	-3
CNC[C@H]1Oc2ccc(NC(=O)NC(C)C)cc2C(=O)N([C@H](C)CO)C[C@H]1C	nt	nt	-1	nt	nt	nt
SMILES	Shn3 3UTR inh	LMP1 NFkB inh	PAX8 reporter	HIF-2a inh	TRPM1 prom inh	Peg3 prom inh
COc1ccc(OC)c(Nc2c3ccccc3nc3ccccc23)c1	77	-3	18	14	15	29
COc1ccc(N2C(=O)CC(Sc3nnc(-c4ccccc4)o3)C2=O)cc1 (centres undefined)	61	?	107*	4	16	85*
COC(=O)C1=C(C)N(C)C(=NCc2ccccc2C(F)(F)F)NC1c1ccc(Cl)cc1 (centres undefined)	nt	nt	-4	nt	nt	nt
COc1ccccc1-c1oc2ccccc2c1C#CC1(N)CCCCC1	-41	-12	-7	9	25	72*
O=C1c2cccnc2C(=O)N1Cc1ccc(F)cc1S(=O)(=O)NCc1ccco1	12	72*	5	-3	3	13
C[C@@H]1CN([C@H](C)CO)C(=O)c2cc(NC(=O)c3ccncc3)ccc2O[C@@H]1CN(C)S(C)(=O)=O	nt	nt	-7	nt	nt	nt
CCn1cc(C(=O)Nc2ncccc2O)c(=O)c2cc(F)c(N3CCN(C(=O)c4ccco4)CC3)cc21	27	-5	-7	7	13	53*
O=C(c1cccs1)N1CCN(C(=O)c2cccs2)C1=S	42	2	39	0	23	99*
COc1ccc(S(=O)(=O)Nc2ccc3c(c2)C(=O)N([C@@H](C)CO)C[C@@H](C)[C@H](CN(C)Cc2ccc(Cl)c(Cl)c2)OCCCC[C@@H](C)O3)cc1	nt	nt	73*	nt	nt	nt
Cc1ccccc1S(=O)(=O)N1[C@H](C#N)[C@H](c2ccc(C#CC3CCCCC3)cc2)[C@H]1CO	nt	nt	-28	nt	nt	nt
CCOc1ccc(NC(=O)COc2ccc(C(=O)NCCc3ccccc3)cc2)cc1	12	-5	73*	17	-5	5
CCN(CC)CCNC(=O)c1cn(CC)c2cc(N3CCN(C(=O)c4ccco4)CC3)c(F)cc2c1=O	14	-4	26	11	2	19
COc1cccc(C(=O)Nc2ccc3c(c2)C(=O)N(C)[C@H]2CC[C@@H](CC(=O)NCc4ccccc4F)O[C@H]2CO3)c1	nt	nt	0	nt	nt	nt
CCc1c(C)nc2ncnn2c1NCCc1ccc(Cl)cc1	88*	17	28	20	22	15
Cc1ccc(S(=O)(=O)N[C@H]2CC[C@@H](CCNS(=O)(=O)Cc3ccccc3)O[C@@H]2CO)cc1	nt	nt	13	nt	nt	nt
O=C(NCC[C@@H]1CC[C@@H](NC(=O)C2CCCCC2)[C@@H](CO)O1)c1ccc(F)cc1	nt	nt	-9	nt	nt	nt
COc1cc(-c2cc(NC=O)c3ncc(-c4ccccc4)n3c2)cc(OC)c1OC	-4	nt	15	-66	nt	51*
Cn1c(NCC(O)c2ccccc2)nc2c1c(=O)n(Cc1ccc(Cl)c(Cl)c1)c(=O)n2C (centres undefined)	nt	10	nt	31	11	53*
O=[N+]([O-])c1ccc(NC(=S)NCCc2ccc(F)cc2)cc1	49	-3	81*	-84	6	26
C[C@@H]1CN([C@@H](C)CO)C(=O)Cc2cc(NC(=O)Cc3ccccc3)ccc2O[C@H]1CN(C)S(=O)(=O)c1cn(C)cn1	nt	nt	-20	nt	nt	nt
C[C@@H]1CN([C@@H](C)CO)C(=O)c2cc(C3=CCCC3)cnc2O[C@@H]1CN(C)C(=O)c1ccc2c(c1)OCO2	nt	nt	-3	nt	nt	nt
COc1ccccc1-n1c(-c2ccccc2)n[nH]c1=S	48	46*	3	-8	6	4
COC(=O)c1c(NC(=O)C(C)(C)C)sc2c1C(C(=O)OC)CC2 (centres undefined)	3	3	-5	11	11	6
